Shown are actives, neighbours in structure and some others; about 2.8% of the full set was active somewhere.
IP6K1 inh – blocks human inositol hexakisphosphate kinase 1; IP6K1 kinase, ADP-Glo luminescence, 2 h; hits give low values; activity change, % (series mostly up to about 58 µM); AID 1645851; hit rate 0.81% among 140,000; Q92551; in the data active = activity change below about -25%
Target sequence (Q92551 whole entry, looked up): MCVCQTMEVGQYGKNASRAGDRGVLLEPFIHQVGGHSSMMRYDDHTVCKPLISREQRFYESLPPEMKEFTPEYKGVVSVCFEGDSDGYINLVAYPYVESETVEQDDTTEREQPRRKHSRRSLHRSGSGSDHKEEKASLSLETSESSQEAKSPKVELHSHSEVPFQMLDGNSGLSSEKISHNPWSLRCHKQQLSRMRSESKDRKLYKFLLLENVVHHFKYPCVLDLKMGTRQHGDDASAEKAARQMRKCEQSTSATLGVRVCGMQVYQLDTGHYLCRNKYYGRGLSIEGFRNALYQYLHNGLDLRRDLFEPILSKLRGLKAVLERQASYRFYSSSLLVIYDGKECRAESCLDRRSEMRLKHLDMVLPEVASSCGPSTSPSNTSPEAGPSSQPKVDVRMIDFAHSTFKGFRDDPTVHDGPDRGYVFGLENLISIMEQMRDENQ
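ADP-Glo luminescence measures ADP made by human IP6K1 during a 2 h RT reaction with ATP/IP6 (mix at 1.3 mM/130 uM); top library doses 57.5 and 19.1 uM final.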
SNCA viab count – reduces viability of HEK-293 SNCA reporter cells; hit rate 0.12% among 150,000; HEK-293-SNCA-luc viability, GF-AFC fluorescence, 24 h; Potency, µM (series often up to 57.1 µM), most hits filed as cytotoxic; also: nearly all actives have a fitted effect of over 30% in size
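HEK-293-SNCA-luc cells (1500/well) plated 24 h, then exposed 24 h to a dilution series; GF-AFC added 30 min at 37C, fluorescence 405/540 nm; normalised to medium-only and DMSO wells, Hill fit.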
SNCA expr inhib – SNCA gene expression inhibition | hit rate 0.17% among 140,000 | Potency, µM (highest dose often 57.2 µM), usual class: inhibitors | HEK-293 SNCA-luciferase knock-in, luminescence, 24 h; also: nearly all actives have a fitted effect of over 45% in size
KDM5B inhibitor – blocks human KDM5B histone demethylase activity. AID 1347165. KDM5B demethylase, FDH-coupled NADH fluorescence (FDH is formaldehyde dehydrogenase). Q9UGL1. Potency, µM (titrated, usually from 57.7 µM), usual class: inhibitors. hit rate 2.6% among 220,000; also: nearly all actives have a fitted effect of over 70% in size
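Inhibition is measured as reduced NADH fluorescence generation from FDH coupling to formaldehyde release. Truncated KDM5BΔAP at 200 nM final acts on H3K4me3 peptide (12.5 µM in substrate mix) in pH 7.5 HEPES buffer with Tween-20, 30 min, room temperature.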
Hits are given with their value; 0 = inactive; ? = inconclusive; - = no result given; ! = not active in a repeat; [ ] = another dose, or the depositor's remark. Unless noted, calls follow the shape of the dose curve; as a rule, active = well fitted curve in the direction sought with a large enough effect; inconclusive = small, poorly fitted or top-dose-only effect, or another doubt; inactive = no such curve, though single readings can be large; an effect the other way counts as inactive or inconclusive.

SMILES	IP6K1 inh	SNCA viab count	SNCA expr inhib	KDM5B inhibitor
CCc1cnc(N2CCC(COc3ccc4c(cnn4CC[S+](C)(=O)[O-])c3)CC2)nc1	0	0	0	32µM
Cc1cn2nc(C(=O)NCCC3=CCCCC3)cc2c(N2CCCC2)n1	0	0	0	10µM
O=c1cc(-c2ccccc2Cl)nc(-c2ccc(CN3CCC[C@@H](O)C3)cc2)[nH]1	0	0	?	?
O=c1c2nc(N3CCC(c4ccccc4)CC3)ccc2ncn1C1CC1	0	0	0	35µM
O=[S+]([O-])(c1cccc(C(F)(F)F)c1)N1CCC2(CCN(Cc3cccs3)c3ccccc3O2)CC1	0	0	0	11.2µM
O=C(NCCCn1ccnc1)c1ccc2nc(-c3ccc(F)cc3)cn2c1	0	0	0	32µM
COCCNC(=O)c1cc(Br)cn2ccnc12	0	0	0	40µM
COc1ccc(-c2nc3nccc(-c4ccco4)n3n2)c(OC)c1	0	0	0	22µM
O=C(Nc1nc2ccc(F)cc2s1)c1nc(S(=O)(=O)Cc2ccccc2)ncc1Cl	-40	32µM	?	?
CN(c1cc(=O)c2ccnc(-c3ccc(O)c(F)c3)c2o1)C1CCOCC1	0	0	0	31.6µM
CCO[C@H]1CN(C(=O)c2cc(OC)nc3ccccc23)C[C@@H]1O	0	0	0	?
CC(C)n1cnnc1-c1nn(C)c2c1CN(C(=O)Cc1c[nH]c3ccccc13)CC2	0	0	0	20µM
O=C(NCCN1CCOCC1)c1ccc(-c2ccc(N3CCCCC3)nc2)cc1	0	0	0	28.2µM
Cc1ccc(C(=O)N2CCCC(c3noc(COc4ccccc4)n3)C2)s1 (stereo unspecified)	0	0[12.5 µM]	0	0
O=C(O)CC1(CC(=O)N[C@H]2CO[C@H]3[C@@H]2OC[C@@H]3n2nnnc2Oc2ccc(-n3cncn3)cc2)CCCC1	0	0	0	0
CCOC(=O)C(C)Oc1cccn2c(=O)c(-c3cc(C)n(-c4ccc(Cl)cc4)n3)c(C)nc12 (stereo unspecified)	0	0	0	22µM
CCCC(C)C(=O)OCC(=O)C12CC3CC(CC(C3)C1)C2 (stereo unspecified)	-	-	-	0
Cc1ccc(C(=O)N2CCC3(CC2)CN(C2CCC2)CC3CO)s1 (stereo unspecified)	0	0[12.5 µM]	0	?
Fc1ccc(CN2Cc3[nH]cnc3C[C@H]2c2nc(-c3ccc(F)c(Cl)c3)no2)cc1	0	0	0	35µM
C/C(=N\NC(=O)C1CC1c1ccccc1)c1cccc(C)c1 (stereo unspecified)	-	-	-	0
Cc1ccccc1Cn1cccc1CNC(=O)NC12CC3CC(CC(C3)C1)C2	-	-	-	0
CCn1cc(CN(C)C(=O)c2ccc3c(c2)C(O)CCCCCN3CCOC)c(C)n1 (stereo unspecified)	0	0	?	0
Cn1nnnc1C1CCCN(C(=O)c2ccccc2)C1 (stereo unspecified)	0	0	0	0
Cc1cc(SCc2cccc(F)c2)c2ccccc2n1	-	-	-	0
O=C(c1cc2cc(F)ccc2[nH]1)N1CCCC(CO)(Cc2cccc(Cl)c2)C1 (stereo unspecified)	0	0	0	?
SMILES	IP6K1 inh	SNCA viab count	SNCA expr inhib	KDM5B inhibitor
COc1ccc(CCNC(=O)c2ccc3nc(C)cn3c2)cc1	0	0	0	28µM
Cc1ccc(NC(=O)N2CCc3c(c4ccccc4n3C)C2)cc1C	0	0	0	32µM
CC(C)c1ccc(-c2nc3c([nH]2)c(=O)n(C)c(=O)n3C)cc1	-	-	-	0
CCn1cnnc1-c1nn(C)c2c1CN(C(=O)CCC(=O)N1CC(=O)Nc3ccccc31)CC2	0	0	0	14.1µM
Cc1cccc(C(=O)NCc2nnc3cc(-c4nc(C(C)C)no4)ccn23)c1	0	0	0	28µM
Cc1nc2c(s1)CCCC2NC(=O)c1ccc(CCC(C)(C)O)cc1 (stereo unspecified)	0	0	0	0
COc1ccc(-c2nc3c(C)cccc3cc2CN2CCC[C@H]2CO)cc1OC	0	?	0	25µM
NC(=O)C1CCCN(c2nc(-c3ccncc3)nc3ccccc23)C1 (stereo unspecified)	-	-	-	0
Cc1noc(C)c1[S+](=O)([O-])N1CCC2(CC1)C(=NC1CCCC1)NC(=O)N2c1cc(F)cc(F)c1	0	0	0	0
c1csc(-c2nc3nccc(-c4ccncc4)n3n2)c1	0	0	0	28µM
CCc1nc(-c2c3n(c(=O)n(Cc4cc(=O)n5ccccc5n4)c2=O)CCCC3)no1	0	0	0	22µM
COc1ccccc1C(=O)NC1CCN(c2cc(-c3cccs3)[nH]n2)C1 (stereo unspecified)	0	?	0	16µM
CC(C)Cn1c(/C=C/c2ccc(F)cc2)nc2ccccc21	0	0	0	?

From PubChem BioAssay
